For experiment [1], the target named is Lysosomal acid glucosylceramidase (Homo sapiens) (UniProt P04062). The experiment in a line: Glucocerebrosidase-p2 (AID 348; in the data active = potency below about 10 µM; also: potency is read from the fitted curve at half-maximal effect). Conditions: purified GBA, blue fluorogenic substrate, 40 min. In short, it runs like this:
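Normal human glucocerebrosidase (0.2 nM) with blue fluorogenic substrate (80 uM final) in citrate/phosphate pH 5.9 with 10mM sodium taurocholate, 0.01% tween-20; 40 min RT, NaOH/glycine stop; fluorescence Ex 365/Em 440; AC50 from a titration from 0.6 nM upwards.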

The nature of experiment [2]: AP1 Signaling Pathway (AID 357).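 Also: ME-180 reporter cells stimulated with EGF at its EC50 level; % is scaled to controls: 0 for no effect and ±100 for the full control effect.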 Conditions: ME-180 AP-1-bla reporter, EGF-induced, beta-lactamase ratio, 5 h; at 7.69 µM (top of the series) unless noted. The method, boiled down: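 First, ME-180 AP-1-bla cells were cultured overnight at 37 °C in low-serum Opti-MEM. Next, titrated compounds with EC50 EGF were incubated 5 hours. Finally, CCF4 was added for 2.5 hours and the 460/530 nm ratio recorded.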

Experiment [3] concerns the target Cytochrome P450 1A2 (Homo sapiens) (UniProt P05177). The experiment in a line: p450-cyp1a2 (AID 410; calls by dose curve; also: potency is read from the fitted curve at half-maximal effect). Conditions: recombinant CYP1A2, luciferin-ME demethylation, luminescence; series mostly up to 57 µM. The method, boiled down: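 20nM CYP1A2, 100uM Luciferin-ME (=Km), 100mM KPO4; cpd 10 min RT; +NADPH regen, 60 min RT; stop/detect 20 min; luminescence. Normalized to furafylline 57 uM = full inhibition.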

Experiment [4] can be described thus: NFAT Signaling Pathway (AID 444).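 Also: carbachol stimulus at about its EC50 of 1 µM final; % is scaled to controls: 0 for no effect and ±100 for the full control effect.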 Conditions: Jurkat NFAT-bla M1, carbachol, beta-lactamase ratio, 5 h; at 7.69 µM (top of the series) unless noted. The method, boiled down:
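Jurkat cells with NFAT-driven β-lactamase reporter and co-expressed M1 receptor, stimulated with carbachol (final 1 uM, ~EC50), compound titration, 5 h at 37 °C. CCF4 loaded 1 h at RT; 460/530 nm ratio gave %activity and AC50.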

The nature of experiment [5]: Stat Signaling Pathway (AID 446).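 Also: ME-180 cervical cancer cells given 40 pM IL-6 alongside compound; SIE-controlled beta-lactamase reporter measured as 460/530 nm FRET emission ratio; % is scaled to controls: 0 for no effect and ±100 for the full control effect.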 Conditions: ME-180 SIE beta-lactamase reporter, IL-6 stimulated, 5 h; at 7.69 µM (top of the series) unless noted. In short, it runs like this: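 Normalization used AC90 stimulation (300 pM IL-6) and AC90 inhibition (125 nM pan-JAK inhibitor at 40 pM IL-6). The underlying signal is SIE-driven beta-lactamase in ME-180 cells after 5 h IL-6 exposure with compound.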

In experiment [6] the target is Glucocorticoid receptor (Homo sapiens) (UniProt P04150). The experiment in a line: GR-GFP Redistribution (AID 450;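 active = compounds whose dose series gives a full or clear partial fitted curve of increased nuclear translocation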; also: potency is read from the fitted curve at half-maximal effect). Conditions: U2OS GR-GFP nuclear translocation, laser cytometry, 2 h.
Sequence of Glucocorticoid receptor (Homo sapiens) (P04150 whole entry, looked up, the tested form may be a part): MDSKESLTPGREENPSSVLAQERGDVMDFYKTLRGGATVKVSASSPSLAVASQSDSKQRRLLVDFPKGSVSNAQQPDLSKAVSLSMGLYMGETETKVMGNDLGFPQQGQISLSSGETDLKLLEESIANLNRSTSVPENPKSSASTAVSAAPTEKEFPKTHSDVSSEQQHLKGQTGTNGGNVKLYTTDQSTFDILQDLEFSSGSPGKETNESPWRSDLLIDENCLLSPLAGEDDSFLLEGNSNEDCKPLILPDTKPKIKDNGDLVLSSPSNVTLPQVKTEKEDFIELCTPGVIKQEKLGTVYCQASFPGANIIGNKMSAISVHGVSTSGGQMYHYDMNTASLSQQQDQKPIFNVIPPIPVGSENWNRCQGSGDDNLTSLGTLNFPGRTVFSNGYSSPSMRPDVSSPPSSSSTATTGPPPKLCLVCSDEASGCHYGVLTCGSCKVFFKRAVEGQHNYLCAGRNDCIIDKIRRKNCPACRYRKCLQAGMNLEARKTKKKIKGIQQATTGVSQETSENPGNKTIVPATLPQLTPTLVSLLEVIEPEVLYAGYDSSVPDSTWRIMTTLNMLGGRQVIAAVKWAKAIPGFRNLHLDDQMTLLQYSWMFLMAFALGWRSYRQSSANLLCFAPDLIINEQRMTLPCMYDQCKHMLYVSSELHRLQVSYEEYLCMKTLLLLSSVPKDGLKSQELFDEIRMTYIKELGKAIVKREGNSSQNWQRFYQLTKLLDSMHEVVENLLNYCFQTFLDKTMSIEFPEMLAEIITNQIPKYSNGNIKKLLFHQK
Experiment [7] has the same target. As to the kind of experiment: GR-EFC Redistribution (AID 451; calls by dose curve; also: potency is read from the fitted curve at half-maximal effect). Conditions: CHO-K1 GR-EFC translocation, beta-gal luminescence, 2 h. In short, it runs like this: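 CHO-K1 cells expressing nuclear EA and GR-ED fragments of b-gal; compounds titrated up to 46 uM final, 2 h at 37 C. GR nuclear translocation read as complemented b-gal luminescence after 1 h RT detection.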

The target in experiment [8] is Mitogen-activated protein kinase 10 (Mus musculus) (UniProt Q61831). The experiment in a line: JNK3 AlphaScreen Assay (AID 530).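 Also: kinase came from lysate of stimulated human HepG2 cells; signal reports phosphorylation of biotinylated GST-cJun 1-79 at Ser73 with 10 µM ATP; % is scaled to controls: 0 for no effect and ±100 for the full control effect.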 Conditions: JNK3 lysate, c-Jun phosphorylation; series mostly up to 57.1 µM. In short, it runs like this:
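HepG2 lysate (IL-1b/TNFa pre-activated) + biotin-GST-cJun 1-79 + anti-pSer73 cJun; cpd titration, 15 min RT; ATP 10 uM start; Tris pH 7.6, MgCl2, DTT, vanadate; beads in EDTA buffer; AlphaScreen.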
In general terms: In Alpha technology, singlet oxygen from a donor bead excites a nearby acceptor bead.

The target of experiment [9] is 3',5'-cyclic-AMP phosphodiesterase 4B (Homo sapiens) (UniProt Q07343). The experiment in a line: qHTS Assay for Inhibitors of PDE-IV (AID 607; active = well fitted activation curve with a large enough effect in the main read-out, with a control signal flat, not every such curve was filed as active; also: % of control where 0% means no effect). Conditions: HEK293 ACTOne CNG channel cells, membrane potential fluorescence; series mostly up to 22.9 µM. In short, it runs like this:
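HEK293 ACTOne cells with CNG channel (1000/well), endogenous PDE4; membrane potential dye, compounds up to 22.9 uM final. Fluorescence Ex 535/Em 590; RO 20-1724 (100 uM final) as reference.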
(In general: Quantitative high-throughput screening tests each substance at several concentrations.)

Experiment [10] deals with Cytochrome P450 3A4 (Homo sapiens) (UniProt P08684). The experiment in a line: qHTS Assay for Activators of Cytochrome P450 3A4 (AID 885; active = well fitted curve in the direction sought with a large enough effect; an effect the other way counts as inactive or inconclusive; also: nearly all actives have a fitted effect of over 65% in size). Conditions: recombinant CYP3A4, Luciferin-PPXE luminescence, 60 min; series mostly up to 57.1 µM. In short, it runs like this: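 Human CYP3A4 dealkylates Luciferin-PPXE to luciferin, which luciferase detection converts to light. Substrate was at its KM (25uM), buffer 200mM KPO4, reaction 60 min at RT.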
Sequence of Cytochrome P450 3A4 (Homo sapiens) (P08684 whole entry, looked up): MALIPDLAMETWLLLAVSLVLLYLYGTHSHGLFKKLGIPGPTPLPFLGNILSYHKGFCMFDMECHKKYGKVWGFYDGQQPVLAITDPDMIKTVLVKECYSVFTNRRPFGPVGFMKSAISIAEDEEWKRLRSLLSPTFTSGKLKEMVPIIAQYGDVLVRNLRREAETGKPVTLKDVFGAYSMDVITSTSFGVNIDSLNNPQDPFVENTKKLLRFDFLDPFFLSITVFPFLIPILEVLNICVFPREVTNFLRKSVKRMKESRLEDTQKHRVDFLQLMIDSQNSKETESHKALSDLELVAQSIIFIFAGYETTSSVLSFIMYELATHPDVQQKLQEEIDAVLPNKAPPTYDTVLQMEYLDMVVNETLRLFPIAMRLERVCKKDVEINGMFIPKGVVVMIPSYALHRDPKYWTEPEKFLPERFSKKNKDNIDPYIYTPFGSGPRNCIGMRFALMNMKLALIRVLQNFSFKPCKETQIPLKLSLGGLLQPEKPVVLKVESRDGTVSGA

A short description of experiment [11]: Confirmation and Secondary Assay for Modulators of Hemoglobin Beta Chain Splicing at IVS2 654 locus (AID 910; active = well fitted curve in the direction sought with a large enough effect; an effect the other way counts as inactive or inconclusive;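 also: HeLa cells stably carrying EGFP split by mutant beta-globin IVS2-654 intron; % of control where 0% means no effect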). Conditions: HeLa EGFP-654 splicing reporter, GFP fluorescence, 48 h; series mostly up to 38.3 µM. In short, it runs like this: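 HeLa cells stably expressing EGFP interrupted by β-globin IVS2-654 intron, seeded overnight in Opti-MEM/2% FCS, then treated 2 days at 37 °C. Restored splicing read as total peak GFP intensity per well by laser scanning cytometry (488 nm excitation, 500–520 nm emission); 500 nM antisense PNA as control.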

Experiment [12] is described as follows: qHTS Assay for Identification of Small Molecule Agonists for Hypoxia Response Element Signaling Pathway (AID 914; active = well fitted activation curve with a large enough effect in the signal ratio, with a control signal flat, not every such curve was filed as active; the % refers to the signal ratio; also: % of control where 0% means no effect). Conditions: ME-180 (cervical carcinoma) HRE-bla reporter, beta-lactamase ratio, CoCl2, 17 h; activation: active compounds read high. The method, boiled down: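 HRE-bla ME-180 cells with beta-lactamase reporter under hypoxia response element, compounds with EC50 CoCl2 for 17 hours at 37 C. CCF4 substrate, 460nm/530nm emission ratio gave %Activity; AC50 from titration series.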

A short description of experiment [13]: Confirmation and Secondary Assay for Modulators of Hemoglobin Beta Chain Splicing at IVS2 705 locus (AID 930; active = well fitted curve in the direction sought with a large enough effect; an effect the other way counts as inactive or inconclusive; also: % of control where 0% means no effect). Conditions: HeLa EGFP-705 splicing reporter, GFP fluorescence, 48 h; series mostly up to 38.3 µM. In short, it runs like this: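 HeLa cells stably carrying EGFP interrupted by mutant beta-globin intron 2 (IVS2-705) treated 2 days at 37C with compound; 500 nM antisense PNA as control. Correct splicing read as total peak GFP intensity per well by laser-scanning cytometry.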

The nature of experiment [14]: Primary qHTS for small molecule stabilizers of the endoplasmic reticulum resident proteome: Secreted ER Calcium Modulated Protein (SERCaMP) assay (AID 1508630; active = well fitted curve in the direction sought with a large enough effect; an effect the other way counts as inactive or inconclusive; also: % is scaled to controls: 0 for no effect and ±100 for the full control effect). Conditions: SH-SY5Y GLuc-SERCaMP (Gaussia luciferase released on ER calcium loss) secretion, thapsigargin, luminescence; series mostly up to 38.4 µM. The method, boiled down:
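The SH-SY5Y reporter protocol was run at 3 concentrations up to 38.3 uM (primary) or 11 concentrations (follow-up): 16 h compound, 100 nM thapsigargin for 4 h, then extracellular luciferase luminescence.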

Experiment [15] concerns the target Cytochrome P450 3A4 (Homo sapiens) (UniProt P08684). As to the kind of experiment: qHTS Assay for Inhibitors and Substrates of Cytochrome P450 3A4 (AID 884; active = well fitted curve in the direction sought with a large enough effect; an effect the other way counts as inactive or inconclusive; also: potency is read from the fitted curve at half-maximal effect; nearly all actives have a fitted effect of over 50% in size). Conditions: recombinant CYP3A4, Luciferin-PPXE luminescence; series mostly up to 57.1 µM. In short, it runs like this: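 Luminescent readout of luciferin produced by CYP3A4 (20 nM) dealkylation of Luciferin-PPXE, 25 uM (its KM). NADPH-driven reaction ran 60 min at RT after 10 min compound preincubation; data scaled to 57 uM ketoconazole as 100% inhibition.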

Results on seven compounds are retold here after PubChem BioAssay (NCATS).

Unmarked numbers belong to inactive results. Records with an inconclusive call do not appear. Calls of active or inactive are those of the source. Unless noted, calls follow the shape of the dose curve; as a rule, active = well fitted curve in either direction with a large enough effect (not every such curve was filed as active); inconclusive = small, poorly fitted or top-dose-only effect, or another doubt; inactive = flat fitted curve, though single readings scatter. Some results are limits rather than exact numbers.

Sequence of 3',5'-cyclic-AMP phosphodiesterase 4B (Homo sapiens) (Q07343 whole entry, looked up): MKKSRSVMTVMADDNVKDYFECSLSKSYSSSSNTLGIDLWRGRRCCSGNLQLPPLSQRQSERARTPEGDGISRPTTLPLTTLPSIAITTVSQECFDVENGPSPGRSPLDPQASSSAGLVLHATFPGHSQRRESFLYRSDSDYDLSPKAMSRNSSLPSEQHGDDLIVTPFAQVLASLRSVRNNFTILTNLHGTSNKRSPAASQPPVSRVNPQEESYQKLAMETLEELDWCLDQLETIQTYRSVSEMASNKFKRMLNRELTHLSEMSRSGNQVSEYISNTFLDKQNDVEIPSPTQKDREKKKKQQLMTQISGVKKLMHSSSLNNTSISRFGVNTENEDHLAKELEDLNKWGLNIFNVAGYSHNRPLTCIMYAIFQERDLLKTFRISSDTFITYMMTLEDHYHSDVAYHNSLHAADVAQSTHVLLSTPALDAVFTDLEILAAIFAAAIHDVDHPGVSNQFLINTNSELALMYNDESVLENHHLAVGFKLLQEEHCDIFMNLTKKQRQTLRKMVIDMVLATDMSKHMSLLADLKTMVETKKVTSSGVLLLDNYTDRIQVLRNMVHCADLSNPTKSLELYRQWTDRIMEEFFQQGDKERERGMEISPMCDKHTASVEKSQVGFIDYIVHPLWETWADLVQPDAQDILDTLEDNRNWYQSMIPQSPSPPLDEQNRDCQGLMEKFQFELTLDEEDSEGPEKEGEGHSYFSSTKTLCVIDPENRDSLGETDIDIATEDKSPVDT
Sequence of Cytochrome P450 1A2 (Homo sapiens) (P05177 whole entry, looked up): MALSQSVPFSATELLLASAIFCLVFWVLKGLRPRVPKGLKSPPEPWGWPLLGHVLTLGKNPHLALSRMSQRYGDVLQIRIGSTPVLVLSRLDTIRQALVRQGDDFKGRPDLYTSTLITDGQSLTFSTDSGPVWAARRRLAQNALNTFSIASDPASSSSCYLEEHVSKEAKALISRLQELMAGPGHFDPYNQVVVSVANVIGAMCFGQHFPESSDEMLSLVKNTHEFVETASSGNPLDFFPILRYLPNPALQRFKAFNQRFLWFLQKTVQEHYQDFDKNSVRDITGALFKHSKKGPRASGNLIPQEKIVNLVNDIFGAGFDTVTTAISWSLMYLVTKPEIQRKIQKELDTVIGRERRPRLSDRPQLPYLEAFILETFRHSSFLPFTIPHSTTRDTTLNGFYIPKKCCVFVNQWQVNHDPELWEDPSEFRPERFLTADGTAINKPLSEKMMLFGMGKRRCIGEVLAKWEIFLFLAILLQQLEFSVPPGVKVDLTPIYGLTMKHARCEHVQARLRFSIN
Sequence of Lysosomal acid glucosylceramidase (Homo sapiens) (P04062 whole entry, looked up): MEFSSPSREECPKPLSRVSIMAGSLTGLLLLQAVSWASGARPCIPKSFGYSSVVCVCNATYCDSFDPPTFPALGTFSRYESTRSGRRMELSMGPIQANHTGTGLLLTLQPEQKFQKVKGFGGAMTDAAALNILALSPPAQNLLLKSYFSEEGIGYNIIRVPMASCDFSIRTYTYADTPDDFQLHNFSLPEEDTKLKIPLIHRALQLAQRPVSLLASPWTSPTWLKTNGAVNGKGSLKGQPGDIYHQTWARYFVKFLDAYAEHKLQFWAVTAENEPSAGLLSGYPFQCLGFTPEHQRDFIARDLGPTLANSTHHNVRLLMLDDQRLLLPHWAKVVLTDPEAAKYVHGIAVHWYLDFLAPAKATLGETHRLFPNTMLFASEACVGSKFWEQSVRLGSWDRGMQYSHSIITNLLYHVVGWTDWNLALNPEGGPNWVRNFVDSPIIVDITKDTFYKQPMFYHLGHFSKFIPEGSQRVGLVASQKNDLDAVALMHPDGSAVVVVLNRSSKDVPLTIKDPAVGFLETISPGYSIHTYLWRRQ

On to `CN1CCN(c2ccnc(-c3cccc(NS(C)(=O)=O)c3)n2)CC1`, for which the Potency in [1] was greater than 11.4 µM; in [3] it was 12.6 µM (active); in [6], greater than 46 µM; in experiment [7] it was greater than 46 µM. The activity change, negative = inhibition in experiment [2] is -6.86%; in [4] it was -9.78%. The activity, negative = inhibition in experiment [5] was 7.5%. For the same compound, the Potency result in [8], in experiment [9], in [10] and in experiment [11] was “inactive” each time. Besides, the activation in [12] was 0.356%. Also, the compound was classed as inactive in [13] and in experiment [14].
`COc1ccc(Oc2ncc3nc(C)c(=O)n(CCC#N)c3n2)cc1`: the Potency was greater than 11.4 µM in [1], 25.1 µM (active) in experiment [3], greater than 9.22 µM in experiment [6] and greater than 46 µM in experiment [7]. Besides, the activity change, negative = inhibition in experiment [2] is -15.5%; in experiment [4] it was 8.56%. In addition, the activity, negative = inhibition in experiment [5] is -12.9%. The Potency entry in [8] and in [9] was “inactive” each time. In addition, in experiment [14], the result was inactive.
On to `COCCn1c(=O)c(-c2ccc(F)cc2)nc2cncnc21`, for which the Potency in experiment [1] was greater than 11.4 µM; in [3] it was 0.501 µM (active); in [6], greater than 9.22 µM; in [7] it was greater than 46 µM. Besides, the activity change, negative = inhibition is -7.99% in [2] and 1.81% in [4]. The activity, negative = inhibition in experiment [5] was 2.35%. Also, the Potency result in experiment [8], in [9] and in experiment [10] was “inactive” each time. Moreover, the activation in [12] was 3.14%. The outcome in experiment [14] was inactive.
With `O=c1c(-c2cccc(F)c2)nc2cncnc2n1C1CC1`, the Potency in [1] was greater than 11.4 µM; in experiment [3], 1.58 µM (active); in experiment [6] it was greater than 9.22 µM; in experiment [7], greater than 46 µM. For the same compound, the results for the activity change, negative = inhibition in experiment [2] and in experiment [4] were -9.05% and -1.62%, respectively. Further, the activity, negative = inhibition in experiment [5] is 1.43%. The Potency result in experiment [8], in experiment [9] and in [10] was “inactive” throughout. Moreover, the result in experiment [14] was inactive.
Regarding `Cc1nc2cnc(Oc3ccccc3)nc2n(-c2ccccc2)c1=O`, the Potency is greater than 11.4 µM in experiment [1], 10 µM (active) in experiment [3], greater than 9.22 µM in experiment [6] and greater than 46 µM in experiment [7]. Also, the activity change, negative = inhibition in experiment [2] is -7.96%; in experiment [4], 9.01%. In addition, in experiment [5], the activity, negative = inhibition was -3.48%. In addition, the Potency entry in experiment [8], in [9] and in experiment [10] was “inactive” each time. Further, in [14], the outcome was inactive.
For the compound `COc1ccc(Oc2ncc3ncc(=O)n(Cc4cccs4)c3n2)cc1`, the Potency was greater than 11.4 µM in experiment [1]; 10 µM (active) in experiment [3]; greater than 9.22 µM in experiment [6]; greater than 46 µM in [7]; 3.16 µM (active) in experiment [15]. The activity change, negative = inhibition in experiment [2] was -29.2%; in experiment [4], -6.6%. In addition, the activity, negative = inhibition in experiment [5] was -28.6%. Moreover, the Potency entry in experiment [8], in experiment [9] and in [10] was “inactive” each time. Also, the result in experiment [14] was inactive.
As to `Cc1nc2cnc(N(C)C)nc2n(C)c1=O`, the Potency is greater than 11.4 µM in experiment [1], 3.98 µM (active) in experiment [3], greater than 9.22 µM in experiment [6] and greater than 46 µM in [7]. Further, the activity change, negative = inhibition was -9.37% in [2] and -9.43% in [4]. Besides, the activity, negative = inhibition in experiment [5] is 0.339%. Besides, the Potency entry in experiment [8], in experiment [9] and in experiment [10] was “inactive” each time. Moreover, the outcome in experiment [14] was inactive.
